ChEMBL document CHEMBL1157539, “Thousands of chemical starting points for antimalarial lead identification” (Nature, 2010)

Test system: Plasmodium falciparum
Experiment: GSK_TCMDC: Inhibition of Plasmodium falciparum 3D7 in whole red blood cells, using parasite LDH activity as an index of growth. Test compounds present at 2uM
Assay type: functional

Row | Structure (SMILES) | Inhibition
1 | Cc1cc(N2CCCC2)nc(Nc2ccc(NC(=O)c3ccc4c(c3)OCO4)cc2)n1 | 100%
2 | Cc1cc(NC(=O)c2cccs2)ccc1OC1CCN(Cc2ccc(F)cc2)CC1.O=C(O)C(F)(F)F | 94%
3 | CC(=O)c1cccc(S(=O)(=O)NCCCNc2nc3cc(C)cc(C)c3cc2C#N)c1 | 95%
4 | COc1ccc(S(=O)(=O)Nc2cc(C)cc(Br)c2OC)cc1N1CCN(C(=O)C(Cl)(Cl)Cl)CC1.Cl | 91%
5 | COc1nc(NCC(C)C)nc(Oc2ccc(=O)n(Cc3ccccc3)n2)n1 | 97%
6 | Cc1cc(N[C@@H](Cc2ccccc2)C(=O)Nc2ccccc2)nc(NCC2CCCCC2)n1.O=C(O)C(F)(F)F | 98%
7 | COc1ccc(NC(=O)/C=C/c2ccc(Cl)c(C(F)(F)F)c2)cc1OCCN(C(C)C)C(C)C.O=C(O)C(F)(F)F | 95%
8 | CCCCCCCN1CC[C@@H](CCCc2ccnc3ccc(OCCCCN/C(N)=N/O)cc23)[C@@H](CC)C1.O=C(O)C(=O)O | 90%
9 | Cc1csc(-c2ncc(OC[C@@H](N)Cc3ccccc3)cc2-c2ccc3[nH]nc(C)c3c2)c1.O=C(O)C(F)(F)F | 98%
10 | CN1CCCN(Cc2ccc(-c3cccc(NC(=O)c4ccc(C#N)cc4)c3)cc2)CC1.O=C(O)C(F)(F)F | 100%
11 | CC(C)Cc1cnc2nc(N)nc(N)c2c1.Cl | 98%
12 | NC(=O)c1cnc2cc(-c3ccncc3)cc(Nc3ccc(NC(=O)C4CCCCC4)cc3)c2c1 | 98%
13 | Cc1sc(N2CCCCC2)nc1C(=O)Nc1ccc(F)cc1C(F)(F)F.O=C(O)C(F)(F)F | 86%
14 | Cc1ccccc1C1CCN(C2CCC(NC(=O)/C=C/c3c[nH]c4ccccc34)CC2)CC1 (configuration not stated) | 100%
15 | O=C(O)C(F)(F)F.c1cc(CNCCN2CCNCC2)cc(-c2ccc(-c3nc4ccccc4[nH]3)cc2)c1 | 98%
16 | Br.CC(C)(C)c1ccc(OCCCON2C(N)=NC(N)=NC2(C)C)cc1 | 93%
17 | CCN(CCCN1CCCCC1)c1cc(C)nc(Nc2ccc(C)c(F)c2)n1.O=C(O)C(F)(F)F | 100%
18 | Cc1cccc2nc(-c3cccc(-c4ccc(NC(=O)NCc5cccc(F)c5)cc4)c3)[nH]c12 | 100%
19 | CC(C)Cn1c(Sc2ccc(C#N)c([N+](=O)[O-])c2)nnc1-c1ccc(N(C)C)cc1 | 98%

Row | Structure (SMILES) | Inhibition
20 | CC(C)N1CCN(C(CN2CCN(CCCOc3ccc(-c4ccccc4)cc3)CC2)c2ccc(F)cc2)CC1.Cl (configuration not stated) | 100%
21 | N#Cc1ccc(-c2ccc(C(=O)NCCCCN3CCC(c4ccc5c(c4OCc4ccncc4)CCCC5)CC3)cc2)cc1 | 81%
22 | CN1CCN(CCCNCc2ccc(Nc3nccc(Nc4ccc(Oc5ccccc5)cc4)n3)cc2)CC1 | 100%
23 | c1ccc(Oc2ccc(Nc3ccnc4ccc(-c5ccccn5)cc34)cc2)cc1 | 80%
24 | N#Cc1ccc(CN2CCCN(Cc3cccc(NC(=O)c4ccc(Cl)c(Cl)c4)c3)CC2)cc1.O=C(O)C(F)(F)F | 95%
25 | Cl.NOCCCCOc1ccc(Br)cc1 | 99%
26 | COc1cc(C2C(Oc3ccccc3)C(=O)N2Cc2ccc(F)cc2)cc(OC)c1OC (configuration not stated) | 100%
27 | N#Cc1cccc(NC(=O)Nc2cccc(-c3cccc(-c4nc5ccccc5[nH]4)c3)c2)c1 | 100%
28 | CCOc1ccc(Nc2nc(N)c3ccccc3n2)cc1.Cl | 90%
29 | O=C(NCc1ccc(Cl)c(Cl)c1)c1ccc(C2CCCN(Cc3ccc4[nH]cnc4c3)C2)cc1 (configuration not stated) | 100%
30 | CCCCCCc1cc(OC)c(OC)cc1C(C)Nc1ccnc2cc(Cl)ccc12 (configuration not stated) | 95%
31 | COc1ccccc1CN1CCC(NC(=O)c2ccc(-c3cccc(Cl)c3)s2)CC1.O=C(O)C(F)(F)F | 84%
32 | CN1CCCN(Cc2cccc(-c3cccc(NC(=O)c4cccc(C#N)c4)c3)c2)CC1.O=C(O)C(F)(F)F | 95%
33 | CC(C)Oc1ccc(C=CC(=O)Nc2noc3ccccc23)cc1 | 96%
34 | CN(C)CCOc1ccc(N2CCN(CCCCNC(=O)c3ccc(/C=C/c4cc(Cl)cc(Cl)c4)cc3)CC2)cc1 | 98%
35 | CCOc1c(CNCCCNc2nc3ccccc3[nH]2)cc(I)cc1OC.Cl | 100%
36 | COc1cccc2c(N/N=C/c3ccc([N+](=O)[O-])cc3)ccnc12 | 92%
37 | CN(c1ccccc1)c1ccnc(NC(=N)Nc2ccc(Cl)cc2)n1 | 87%
